This is an account of results in PubChem BioAssay.

“And” between values parts separate entries of the source, which are not always exact repeats. Equal values may be shown once. Results filed as inconclusive are left out. The source made the active and inactive calls. Unless noted, cut-off not given; nearly all actives show AC50 up to about 30 µM.

Test [1] concerns the target ATP-dependent translocase ABCB1 (Homo sapiens) (UniProt P08183). Briefly: P-glycoprotein substrate transport blockade – cell-based (AID 377; in the data active means fluorescence slope change above about 50%). As to conditions: MDR1-expressing cells, fluorescent substrate accumulation slope; stronger effect = higher value; concentration not given here.
Test [2] is described as follows: viability loss in pontine glioma line – cell-based, JHH-DIPG-1, MIPE4.0, CellTiter-Glo, qHTS, dose response (AID 1347062; cut-off not given, nearly all actives have AC50 up to about 27 µM;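 on AC50: cells exposed to compound for two days before readout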). As to conditions: JHH-DIPG-1 viability, CellTiter-Glo ATP luminescence. (In ATP-based viability assays light output follows the ATP content of the culture.)
A short description of test [3]: viability loss in pontine glioma line – cell-based, SU-DIPG-IV, MIPE4.0, CellTiter-Glo, qHTS, dose response (AID 1347063).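 Further: compound exposure lasted 48 hours before the viability readout.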 The note with it: CellTiter-Glo ATP luminescence.
Test [4] is described as follows: viability loss in pontine glioma line – cell-based, SU-DIPG-XIII, MIPE5.0, CellTiter-Glo, qHTS, dose response (AID 1347064; cut-off not given, nearly all actives have AC50 up to about 23 µM;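 on AC50: cells exposed to compound for 48 hours before the viability read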). The note with it: CellTiter-Glo ATP luminescence.
A short description of test [5]: viability loss in pontine glioma line – cell-based, SU-DIPG-XXV, MIPE5.0, CellTiter-Glo, qHTS, dose response (AID 1347065; cut-off not given, nearly all actives have AC50 up to about 26 µM;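 further: cells exposed to compound for 48 hours before ATP readout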). The note with it: CellTiter-Glo ATP luminescence.
Test [6] can be described thus: growth inhibition of DIPG cells – cell-based, MIPE4.0 library, CellTiter-Glo luminescence, qHTS (AID 1347066).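 Further: cells exposed to compound for 48 hours before readout.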 As to conditions: SU-DIPG-VI viability, CellTiter-Glo ATP luminescence.
The nature of test [7]: JHH-DIPG-1 glioma cell viability, MIPE5.0 library, CellTiter-Glo luminescence, qHTS (AID 1347067; cut-off not given, nearly all actives have AC50 up to about 26 µM;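 further: cells exposed to compound for 48 hours before readout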). The note with it: JHH-DIPG-1 glioma viability, CellTiter-Glo ATP luminescence.
Test [8] is described as follows: growth inhibition of DIPG cells – cell-based, MIPE5.0 library, qHTS (AID 1347068; cut-off not given, nearly all actives have IC50 up to about 30 µM;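 on IC50: cells exposed to compound for 48 hours before viability readout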). As to conditions: SU-DIPG-XXV viability. (In general: Quantitative high-throughput screening tests each substance at several concentrations.)
Test [9] concerns the target Mitogen-activated protein kinase 7 (Homo sapiens) (UniProt Q13164). The test can be described thus: Gal4-ERK5 driven luciferase induction – cell-based, HTS, primary screen (AID 1508626;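 active means luciferase signal above three times the same-plate solvent-only control wells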;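 further: luciferase driven by Gal4-ERK5 fusion binding five Gal4 sites before minimal TATA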). As to conditions: HeLa Gal4-ERK5 transactivation, 18 h, at 5 µM, stronger effect = higher value.
The nature of test [10]: galactose survival enhancers in mitochondrial complex I cybrids – cell-based, galactose medium, ATP luminescence, primary screen (AID 1645843;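 active means z-score of at least 1.8 in each of two replicates, scored against plate mean and spread of sample wells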;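 further: positive z means more ATP and so rescue of galactose-driven cybrid death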). The note with it: complex I mutant cybrid cells, 72 h, stronger effect = higher value.
Test [11] in a line: growth inhibition, single agents and combos, LFS_MB_1R, cell-based, cisplatin or BGB combos, synergistic combos for chromothripsis tumors (AID 1671452; in the data active means inhibition above about 80%;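 further: cells exposed for 96 hours before readout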). As to conditions: LFS_MB_1R medulloblastoma cells, stronger effect = higher value.
Test [12] in a line: growth inhibition, single agents and combos, CRL2098, cell-based, BGB or cisplatin IC20 combos, synergistic combos for chromothripsis tumors (AID 1671454; in the data active means inhibition above about 80%;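 further: cells exposed for 96 h before readout; 0% = vehicle DMSO and 100% = killing by high DMSO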). The note with it: CRL2098 osteosarcoma cells, drug combinations, stronger effect = higher value.
Test [13] can be described thus: growth inhibition, single agents and combos, HD-MB03, cell-based, BGB or cisplatin IC20 combos, synergistic combos for chromothripsis tumors (AID 1671455; in the data active means inhibition above about 83%;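 further: 0% = vehicle DMSO and 100% = high DMSO as cytotoxic control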). As to conditions: HD-MB03 medulloblastoma cells, stronger effect = higher value.
A short description of test [14]: growth inhibition, single agents and combos, UWB1.289, cell-based, BGB or cisplatin combos, synergistic combos for chromothripsis tumors (AID 1671456; in the data active means inhibition above about 80%;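 further: cells exposed to compound for four days; 0% = vehicle DMSO and 100% = killing by high DMSO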). As to conditions: UWB1.289 ovarian carcinoma cells, stronger effect = higher value.
Test [15] in a line: growth inhibition, single agents and combos, LFS_MB_2R, cell-based, cisplatin combos, synergistic combos for chromothripsis tumors (AID 1671457; in the data active means inhibition above about 80%;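 further: cells exposed to compound for four days before readout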). As to conditions: LFS_MB_2R medulloblastoma cells, stronger effect = higher value.
Test [16] in a line: UWB1.289_BRCA1 ovarian cancer growth, cell-based, BGB or cisplatin combinations (AID 1671459; in the data active means inhibition above about 80%). As to conditions: UWB1.289 BRCA1 ovarian carcinoma, drug combinations, stronger effect = higher value.
A short description of test [17]: drug combination toxicity in non-malignant astrocytes – cell-based, BGB or cisplatin IC20 combos, cytotoxicity control for chromothriptic childhood tumor combination screen (AID 1671460; in the data active means inhibition above about 80%;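 further: cells exposed to compounds for 96 hours before viability readout; 0% = vehicle and 100% = killing control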). The note with it: Human astrocytes, viability inhibition, drug combinations, at 0.5 µM, stronger effect = higher value.
The nature of test [18]: BT084 cell growth, single and combined drugs, ICGC_MB145, cisplatin and BGB IC40 combos (AID 1671461; in the data active means inhibition above about 80%;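 further: cells exposed to drugs for 96 hours; 0% = vehicle DMSO and 100% = high DMSO full killing control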). The note with it: BT084 medulloblastoma cells, drug combinations, stronger effect = higher value.
Test [19] is described as follows: RCMB18 cell growth, single agent and combined, cisplatin and BGB IC40 combos (AID 1671462; in the data active means inhibition above about 80%;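 further: cells exposed to compound for four days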). The note with it: RCMB18 medulloblastoma cells, stronger effect = higher value.
Test [20] can be described thus: CRL1545 cell growth, single agent and combined, cisplatin and BGB IC20 combos (AID 1671464; in the data active means inhibition above about 80%;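 further: cells exposed to compound for 96 hours before readout; 0% = vehicle DMSO and 100% = high DMSO killing control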). The note with it: CRL1545 osteosarcoma cells, stronger effect = higher value.
Where [21] appears, read: measured here: combination with cisplatin, at 0.5 µM.
Setting [22] is: measured here: combination with cisplatin, at 5 µM.

Sequence of Mitogen-activated protein kinase 7 (Homo sapiens) (Q13164 whole entry, looked up, the tested form may be a part): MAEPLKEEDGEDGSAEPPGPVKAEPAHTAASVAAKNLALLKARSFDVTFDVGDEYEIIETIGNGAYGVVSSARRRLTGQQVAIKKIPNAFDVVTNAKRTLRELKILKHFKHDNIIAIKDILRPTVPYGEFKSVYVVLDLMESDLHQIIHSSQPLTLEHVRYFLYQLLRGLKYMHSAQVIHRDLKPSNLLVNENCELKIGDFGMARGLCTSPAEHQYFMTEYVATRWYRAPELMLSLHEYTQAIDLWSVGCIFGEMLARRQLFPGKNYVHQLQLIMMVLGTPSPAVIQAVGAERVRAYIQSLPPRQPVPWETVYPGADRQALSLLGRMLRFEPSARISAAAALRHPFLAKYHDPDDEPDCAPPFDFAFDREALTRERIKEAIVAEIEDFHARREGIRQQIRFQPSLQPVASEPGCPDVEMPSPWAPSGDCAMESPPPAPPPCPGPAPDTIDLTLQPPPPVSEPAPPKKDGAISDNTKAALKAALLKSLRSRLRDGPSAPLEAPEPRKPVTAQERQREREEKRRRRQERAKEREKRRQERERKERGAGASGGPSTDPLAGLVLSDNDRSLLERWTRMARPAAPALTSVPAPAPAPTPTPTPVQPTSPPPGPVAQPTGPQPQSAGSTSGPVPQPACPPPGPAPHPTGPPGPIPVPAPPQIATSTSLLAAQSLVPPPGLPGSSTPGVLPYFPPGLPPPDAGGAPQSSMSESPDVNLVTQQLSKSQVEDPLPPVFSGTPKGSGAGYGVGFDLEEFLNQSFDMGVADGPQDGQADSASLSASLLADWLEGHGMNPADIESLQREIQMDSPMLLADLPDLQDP
Sequence of ATP-dependent translocase ABCB1 (Homo sapiens) (P08183 whole entry, looked up): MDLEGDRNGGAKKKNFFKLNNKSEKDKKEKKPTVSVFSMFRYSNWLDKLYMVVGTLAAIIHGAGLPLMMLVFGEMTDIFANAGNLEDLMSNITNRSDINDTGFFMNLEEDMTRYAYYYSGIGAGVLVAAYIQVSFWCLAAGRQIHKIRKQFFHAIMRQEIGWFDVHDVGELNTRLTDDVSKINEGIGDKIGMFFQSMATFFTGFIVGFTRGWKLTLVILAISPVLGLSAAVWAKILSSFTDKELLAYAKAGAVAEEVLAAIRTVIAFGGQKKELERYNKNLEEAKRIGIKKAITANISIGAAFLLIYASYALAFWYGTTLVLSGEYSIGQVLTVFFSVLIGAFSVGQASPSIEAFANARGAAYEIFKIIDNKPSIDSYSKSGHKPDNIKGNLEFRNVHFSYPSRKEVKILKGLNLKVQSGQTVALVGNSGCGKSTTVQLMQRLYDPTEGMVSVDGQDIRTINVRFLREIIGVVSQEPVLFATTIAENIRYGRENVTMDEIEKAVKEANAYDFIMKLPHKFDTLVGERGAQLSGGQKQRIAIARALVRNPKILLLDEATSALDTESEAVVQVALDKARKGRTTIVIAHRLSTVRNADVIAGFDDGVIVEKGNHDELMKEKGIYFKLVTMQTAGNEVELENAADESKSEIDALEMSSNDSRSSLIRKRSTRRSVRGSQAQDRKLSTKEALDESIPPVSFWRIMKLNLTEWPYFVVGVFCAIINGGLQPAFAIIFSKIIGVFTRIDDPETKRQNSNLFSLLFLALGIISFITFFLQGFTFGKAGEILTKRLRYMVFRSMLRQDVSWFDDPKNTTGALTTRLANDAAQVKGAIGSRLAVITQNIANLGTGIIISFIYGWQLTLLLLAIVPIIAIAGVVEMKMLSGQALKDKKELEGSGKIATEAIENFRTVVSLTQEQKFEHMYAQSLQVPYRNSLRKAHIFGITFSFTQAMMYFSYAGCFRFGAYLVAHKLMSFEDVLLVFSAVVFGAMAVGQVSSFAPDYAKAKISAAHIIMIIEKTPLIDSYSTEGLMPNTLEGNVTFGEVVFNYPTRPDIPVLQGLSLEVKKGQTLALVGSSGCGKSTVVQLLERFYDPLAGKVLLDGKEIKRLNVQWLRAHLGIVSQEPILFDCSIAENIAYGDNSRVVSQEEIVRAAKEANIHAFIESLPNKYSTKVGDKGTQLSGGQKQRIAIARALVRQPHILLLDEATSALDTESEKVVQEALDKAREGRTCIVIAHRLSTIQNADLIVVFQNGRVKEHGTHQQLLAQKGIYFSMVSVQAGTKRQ

On to `NC(N)=NC(N)=NCCc1ccccc1`, for which, in test [1], the fluorescence slope change is 100% (active). For the same compound, the compound was called inactive in test [2], in test [3], in [4], in test [5], in test [6] and in test [7]. In addition, the result in test [8] was inactive. Also, in [9], the luciferase signal is 40 AU (inactive). Besides, the z-score in [10] was -2.58 (inactive).
In the case of `COc1cc2c(c(OC)c1OC)-c1ccc(OC)c(=O)cc1[C@@H](NC(C)=O)CC2`, the fluorescence slope change in [1] is 7.7% (inactive). In addition, the AC50 (in general, the concentration at which the activity in the assay is half-maximal) was 0.105 µM (active) in test [2], 0.0525 µM (active) in [4], 0.0417 µM (active) in [5] and 0.0295 µM (active) in test [7]. In addition, the compound was called inactive in test [3]. The IC50 – broadly, the midpoint of a concentration-inhibition curve – in test [8] was 0.0468 µM (active). In addition, the luciferase signal in [9] was 88 AU (inactive). Besides, the z-score in [10] is -0.69 (inactive).
Regarding `Nc1cc(C(Cl)=C(Cl)Cl)c(S(N)(=O)=O)cc1S(N)(=O)=O`, the outcome in test [2], in test [3], in test [4], in test [5], in test [6] and in test [7] was inactive. For the same compound, in test [8], the compound was classed as inactive.
Regarding `N=C(N=C(N)N)N1CCOCC1`, the fluorescence slope change in [1] is 25.2% (inactive). In addition, the compound was classed as inactive in test [3] and in test [6]. In addition, the z-score in test [10] is 0.495 (inactive). In addition, the inhibition – broadly, the change of the read-out against control, counted positive when it falls – in test [11] (at 0.5 µM) is -2.71% (inactive); in test [11] (measured here: combination with BGB IC40, at 0.05 µM), 2.02%; in test [11] (setting [21]) it was 8.46%; in test [11] (setting [22]) it was -12.4%; in test [12] (at 0.5 µM), -24.9% (inactive); in [12] (measured here: combination with BGB at IC20, at 0.5 µM), -15.5%. Moreover, the inhibition was -34.6% in test [12] (measured here: combination with cisplatin at IC20, at 0.5 µM); -2.36% (inactive) in [13] (at 0.5 µM); 3.57% in test [13] (measured here: combo with BGB at IC20, at 0.5 µM); -15.2% in test [13] (measured here: combo with cisplatin at IC20, at 0.5 µM); 6.16% (inactive) in test [14] (at 0.5 µM); -1.97% in test [14] (measured here: inhibition with BGB combination, at 0.05 µM). Also, the inhibition in test [14] (measured here: inhibition with cisplatin combination, at 0.05 µM) is 3.05%; in [15] (at 0.5 µM), 6.81% (inactive); in [15] (setting [21]), 8.19%; in [15] (setting [22]) it was -31.5%; in test [16] (BGB combination, concentration series, at 5 µM), 1.52%; in test [16] (at 0.5 µM) it was 3.22% (inactive). Moreover, the inhibition in test [16] (cisplatin combination, concentration series, at 5 µM) is 4.22%; in test [17], 2.04% (inactive); in test [17] (measured here: combo with BGB IC20) it was 7.42%; in [17] (measured here: combo with cisplatin IC20), -4.5%; in test [18] (at 0.5 µM) it was 3.57% (inactive); in [18] (cisplatin combination, at 0.5 µM) it was -9.16%. Moreover, the inhibition in [18] (cisplatin combination, at 5 µM) was 7.43%; in test [18] (measured here: BGB IC40 combination 0.05 uM, at 0.05 µM), 0.739%; in [18] (single agent, at 5 µM) it was -12.3%; in test [19] (at 0.5 µM), 5.29% (inactive); in [19] (cisplatin combo, at 5 µM), -26%; in test [19] (measured here: BGB IC40 combination, at 0.05 µM), -14.8%. For the same compound, the inhibition in test [19] (setting [21]) was 25.2%; in test [19] (single agent, at 5 µM), -13.7%; in [20] (at 0.5 µM), 2.6% (inactive); in [20] (measured here: with BGB IC20 combination, at 0.5 µM), -18.7%; in test [20] (measured here: with cisplatin IC20 combination, at 0.5 µM), 11.3%; in [20] (single agent, at 0.05 µM), 0.225%. Further, the inhibition in test [20] (single agent, at 5 µM) was 8.11%.
In the case of `Cc1nc(Nc2ncc(C(=O)Nc3c(C)cccc3Cl)s2)cc(N2CCN(CCO)CC2)n1`, the AC50 in [2] is 16.6 µM (active); in [3], 16.6 µM (active); in test [4], 14.8 µM (active); in [5] it was 14.8 µM (active); in test [7], 7.42 µM (active). Further, in test [6], the compound was called inactive.
Regarding `Cn1c(=O)c2c(ncn2CC2OCCO2)n(C)c1=O`, the result in test [4], in test [5], in test [7] and in [8] was inactive. In addition, in [10], the z-score is 0.585 (inactive).
In the case of `COc1cc2ncnc(Nc3ccc(F)c(Cl)c3)c2cc1OCCCN1CCOCC1`, the AC50 in test [2] is 19.1 µM (active); in [3], 10.8 µM (active); in [6] it was 38.2 µM (active). Moreover, the call in test [4], in test [5], in test [7] and in [8] was inactive. Moreover, the z-score in test [10] is -0.29 (inactive) and 0.3 (inactive).
As for `NCCCNCCSP(=O)(O)O`, in [9], the luciferase signal was 52 AU (inactive). The z-score in test [10] is 0.585 (inactive) and 0.25 (inactive).
As for `CN(C)CCN(Cc1ccc(Cl)cc1)c1ccccn1`, the fluorescence slope change in test [1] was 92.6% (active). For the same compound, the call in [2] and in test [6] was inactive.
`CN(N=O)C(=O)N[C@@H]1[C@@H](O)[C@H](O)[C@@H](CO)O[C@@H]1O`: the result in [4], in test [5], in [7] and in test [8] was inactive. The luciferase signal in test [9] was 120 AU (inactive).
In the case of `Clc1ccc(Cn2c(CN3CCCC3)nc3ccccc32)cc1`, the fluorescence slope change in test [1] is 82.8% (active). The compound was called inactive in test [7] and in test [8]. Also, the luciferase signal in [9] was 56 AU (inactive). Moreover, the z-score in test [10] is -1.35 (inactive).
For `C#CCN(C)CCCOc1ccc(Cl)cc1Cl`, in [10], the z-score was -0.39 (inactive).
In the case of `Cc1cc(=O)oc2cc(O)ccc12`, the call in [2], in test [3], in test [5], in [6] and in test [7] was inactive.
With `C[C@H]1[C@H](NC(=O)/C(=N/OC(C)(C)C(=O)O)c2csc(N)n2)C(=O)N1S(=O)(=O)O` (stereo in doubt), the result in test [2], in test [3] and in test [6] was inactive.
On to `OC(CCN1CCCCC1)(c1ccccc1)C1CC2C=CC1C2` (stereo unspecified), for which, in test [1], the fluorescence slope change was 23% (inactive). The result in test [2], in test [3], in [5], in [6], in [7] and in test [8] was inactive. Further, the luciferase signal in test [9] was 60 AU (inactive). The z-score in test [10] was -0.86 (inactive).
As to `COc1c(C)c2c(c(O)c1C/C=C(\C)CCC(=O)OCCN1CCOCC1)C(=O)OC2`, the result in test [6] was inactive. In test [10], the z-score is 1.7 (inactive).
With `CC(=O)c1ccc2c(c1)N(CCCN(C)C)c1ccccc1S2`, in [1], the fluorescence slope change is 72% (active). In addition, the luciferase signal in [9] was 32 AU (inactive). In addition, the z-score in [10] was -0.995 (inactive).
Turning to `CC(C)Cn1cnc2c(N)nc3ccccc3c21`, the results for the AC50 in [2] and in test [3] were 18.7 µM (active) and 20.9 µM (active), respectively. For the same compound, the result in test [4], in [6], in [7] and in test [8] was inactive. Moreover, the z-score in test [10] is 0.245 (inactive).
